According to the antibiotic and cytotoxicity screens of Wong et al. (2023):
The campaign covered roughly 39,000 compounds. About 3,300 (8.5%) were called active. The sample as a whole holds a higher share of actives than the screen did.

test system: HepG2; test: cytotoxicity call (relative viability < 0.9); settings: 10 µM

Row | Compound | cytotoxicity call
1 | COCC#Cc1ccc2c(c1)O[C@@H](CN(C)S(=O)(=O)c1ccc(F)cc1)[C@H](C)CN([C@@H](C)CO)S2(=O)=O | inactive
2 | CCCN(C)C[C@H]1OCCCC[C@@H](C)Oc2ccc(NC(=O)Nc3ccc(F)cc3)cc2C(=O)N([C@H](C)CO)C[C@@H]1C | inactive
3 | CN(C)Cc1cn(CC[C@@H]2CC[C@@H](NC(=O)Cc3cccnc3)[C@@H](CO)O2)nn1 | inactive
4 | C[C@@H]1CCCCO[C@H](CN(C)Cc2ccc(Cl)c(Cl)c2)[C@@H](C)CN([C@H](C)CO)C(=O)c2cc(NS(=O)(=O)c3ccccc3)ccc2O1 | inactive
5 | CN(C)CCN1C(=O)CO[C@H]2CN(C(=O)NCc3cccnc3)C[C@@H]21 | inactive
6 | C[C@H](CO)N1C[C@H](C)[C@@H](CN(C)Cc2ccccn2)Oc2ncc(C#Cc3cccc(F)c3)cc2C1=O | inactive
7 | COc1ccc([Si](C)(C)[C@@H]2[C@@H](CC(=O)N3Cc4ccccc4C[C@H]3CO)O[C@]3(C(=O)N(Cc4ccc(I)cc4)c4ccccc43)[C@H]2C)cc1 | inactive
8 | COCC#Cc1ccc([C@H]2[C@@H](CO)N3C(=O)CN(C(=O)C4CCOCC4)C[C@@H]23)cc1 | inactive
9 | Clc1ccc2ncccc2c1 | inactive
10 | CCCC(C(=O)OCCN(CC)CC)(c1ccccc1)c1ccccc1.Cl | active
11 | CC/N=C1\S[C@@H](CC(=O)NC)C(=O)N1CC | inactive
12 | O=C(CCCCCNC(=O)OCc1ccc(CO[C@H]2C[C@@H](c3coc4ccccc4c3=O)C=C(C(=O)N3CCN(Cc4ccccc4)CC3)O2)cc1)NO | inactive
13 | C[C@@H]1CN([C@@H](C)CO)C(=O)c2cc(NC(=O)Nc3ccc4c(c3)OCO4)ccc2O[C@@H]1CN(C)Cc1ccc(-c2ccccc2)cc1 | active
14 | COc1ccc(S(=O)(=O)Nc2ccc3c(c2)C(=O)N([C@@H](C)CO)C[C@H](C)[C@H](CN(C)S(=O)(=O)c2ccc(Cl)cc2)OCCCC[C@H](C)O3)cc1 | inactive
15 | COc1ccc(S(=O)(=O)Nc2ccc3c(c2)C(=O)N([C@@H](C)CO)C[C@H](C)[C@H](CN(C)Cc2ccc(Cl)c(Cl)c2)OCCCC[C@@H](C)O3)cc1 | active
16 | CC(C)NC(=O)N(C)C[C@@H]1OCCCC[C@@H](C)Oc2ccc(NC(=O)Nc3ccc(C(F)(F)F)cc3)cc2C(=O)N([C@H](C)CO)C[C@@H]1C | inactive
17 | C[C@H](CO)N1C[C@H](C)[C@@H](CN(C)C(=O)Nc2cccc3ccccc23)Oc2ccc(NC(=O)C3CCCCC3)cc2C1=O | inactive
18 | C[C@@H]1CN([C@@H](C)CO)C(=O)c2cc(NC(=O)Nc3ccc4c(c3)OCO4)ccc2O[C@@H](C)CCCCO[C@H]1CN(C)Cc1ccc(Cl)c(Cl)c1 | inactive
19 | C[C@@H]1CN([C@H](C)CO)C(=O)c2cc(NS(=O)(=O)c3ccc(F)cc3)ccc2O[C@@H](C)CCCCO[C@H]1CN(C)C(=O)Nc1ccc(F)cc1 | inactive
20 | Cl.O=C(c1ccc(OCCN2CCCCC2)cc1)c1c(-c2ccc(O)cc2)sc2cc(O)ccc12 | active
21 | C[C@@H]1CN([C@@H](C)CO)C(=O)c2cc(NC(=O)Nc3ccc(C(F)(F)F)cc3)ccc2O[C@@H](C)CCCCO[C@H]1CN(C)C(=O)c1ccccc1 | inactive
22 | COCCOC(=O)N1C(=O)[C@@]2(c3cc(C#CCCO)ccc31)[C@H](C(=O)NC[C@H](O)c1ccccc1)[C@H]1C(=O)O[C@H](c3ccccc3)[C@H](c3ccccc3)N1[C@@H]2c1ccccc1OCCO | inactive
23 | Cc1noc(C)c1NC(=O)N(C)C[C@H]1Oc2ccc(NS(C)(=O)=O)cc2CC(=O)N([C@@H](C)CO)C[C@@H]1C | inactive
24 | C[C@H](CO)N1C[C@H](C)[C@H](CN(C)Cc2ccc(Oc3ccccc3)cc2)Oc2c(NC(=O)CCCCCC(=O)Nc3ccccc3N)cccc2C1=O | inactive

Row | Compound | cytotoxicity call
25 | O=C(C[C@@H]1C=C[C@@H](NC(=O)c2cccnc2)[C@@H](CO)O1)NCCN1CCCCC1 | inactive
26 | COc1cccc(CN(C)C[C@@H]2OCc3ccccc3-c3c(n(C)c4ccccc34)C(=O)N([C@H](C)CO)C[C@@H]2C)c1 | inactive
27 | C[C@@H]1CN([C@H](C)CO)C(=O)c2cc(NC(=O)CCCN(C)C)ccc2O[C@@H]1CN(C)Cc1ccc(Oc2ccccc2)cc1 | active
28 | Cc1ccc(S(=O)(=O)N[C@@H](Cc2ccccc2)C(=O)NCCCn2cc(-c3cccc(/C=C/C(=O)NO)c3)nn2)cc1 | active
29 | C[C@H](CO)N1C[C@H](C)[C@H](CN(C)Cc2ccc3c(c2)OCO3)OCCCC[C@H](C)Oc2ccc(NC(=O)c3ccccc3)cc2C1=O | inactive
30 | O=C([C@@H]1[C@@H](CO)[C@@H]2Cn3c(cccc3=O)[C@@H]2N1CC1CCCC1)N1CCOCC1 | inactive
31 | C[C@@H]1CN([C@@H](C)CO)C(=O)Cc2cc(NC(=O)CCC(F)(F)F)ccc2O[C@@H]1CN(C)S(=O)(=O)c1cn(C)cn1 | inactive
32 | NCC(=O)OCc1ccccc1 | inactive
33 | Cc1noc(C)c1NC(=O)N(C)C[C@H]1Oc2ccc(NS(C)(=O)=O)cc2CC(=O)N([C@@H](C)CO)C[C@H]1C | inactive
34 | C[C@@H]1CN([C@@H](C)CO)C(=O)c2cc(NC(=O)CCCN(C)C)ccc2O[C@@H]1CN(C)Cc1ccc(C(=O)O)cc1 | inactive
35 | CC(C)NC(=O)N(C)C[C@@H]1Oc2ccc(NS(=O)(=O)c3ccc(Cl)cc3)cc2CC(=O)N([C@@H](C)CO)C[C@H]1C | inactive
36 | COc1ccc(S(=O)(=O)Nc2ccc3c(c2)C(=O)N([C@H](C)CO)C[C@@H](C)[C@@H](CN(C)S(=O)(=O)c2ccc(C)cc2)O3)cc1 | inactive
37 | C[C@H]1CN([C@@H](C)CO)C(=O)Cc2cc(NC(=O)Cc3ccccc3)ccc2O[C@H]1CN(C)S(=O)(=O)c1cccs1 | inactive
38 | C[C@H](CO)N1C[C@H](C)[C@H](CN(C)Cc2ccncc2)Oc2ccc(NC(=O)c3ccncc3)cc2C1=O | inactive
39 | COc1cccc(NC(=O)N(C)C[C@@H]2Oc3ncc(C#Cc4ccncc4)cc3C(=O)N([C@@H](C)CO)C[C@@H]2C)c1 | inactive
40 | COc1ccc(CN(C)C[C@@H]2Oc3ccc(NC(=O)Nc4ccc(C(F)(F)F)cc4)cc3CC(=O)N([C@H](C)CO)C[C@@H]2C)cc1 | active
41 | Cn1cnc([N+](=O)[O-])c1Sc1[nH]cnc2ncnc1-2 | active
42 | C[C@@H]1CCCCO[C@H](CN(C)CC2CC2)[C@H](C)CN([C@@H](C)CO)C(=O)c2cc(NC(=O)Nc3cccc4ccccc34)ccc2O1 | inactive
43 | Cc1ccc(S(=O)(=O)Nc2ccc3c(c2)C(=O)N([C@H](C)CO)C[C@H](C)[C@H](CN(C)S(=O)(=O)c2ccc(C)cc2)OCCCC[C@@H](C)O3)cc1 | inactive
44 | CCOC(=O)c1cc2c(c(-c3cccc(C#CCN(C)C)c3)n1)[C@@H](CCO[Si](C)(C)C(C)(C)C)N([S@](=O)C(C)(C)C)C2 | active
45 | C[C@H]1CN([C@@H](C)CO)C(=O)c2cccc(NC(=O)Nc3ccc(C(F)(F)F)cc3)c2O[C@@H]1CN(C)Cc1ccc(C(=O)Nc2ccccc2N)cc1 | inactive
46 | O=C(C[C@@H]1C[C@@H]2c3cc(NC(=O)c4ccc5c(c4)OCO5)ccc3O[C@@H]2[C@H](CO)O1)NCCN1CCCCC1 | inactive
47 | O=C1c2ccccc2[C@@]2(Cc3ccccc3N(CC(F)(F)F)C2=O)[C@H](c2ccc(CO)cc2)N1Cc1ccccc1 | inactive
